Source: PubChem BioAssay
Most compounds without a hit are left out; they make up all but 1.8% or so of the library.
PriA SSB inh: blocks PriA binding to SSB C-terminal tail | AlphaScreen SSBct-PriA binding, biotinylated peptide | inhibition, % at 33 µM | actives 0.6% (n = 430,000) | AID 1272365; in the data active = inhibition mostly above about 37%, no sharp cut-off; inactive = mostly below about 20%;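 also: plate controls were negative control peptide for no effect and reference peptide for full effect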
VHR inh abs: DUSP3 (human) phosphatase inhibition; recombinant VHR phosphatase, pNPP absorbance; actives 0.52% (n = 290,000); AID 1654; inhibition, % at 13.3 µM; in the data active = inhibition above about 50%
Target sequence (P51452 whole entry, looked up): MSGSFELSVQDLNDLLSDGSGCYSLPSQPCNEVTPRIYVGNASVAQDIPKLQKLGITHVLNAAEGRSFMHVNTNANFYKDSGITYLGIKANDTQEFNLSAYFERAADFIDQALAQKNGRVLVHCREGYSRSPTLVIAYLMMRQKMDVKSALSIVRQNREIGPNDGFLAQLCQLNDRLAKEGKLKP
PfHsp40 rescue: compounds rescuing yeast from Plasmodium falciparum HSP40 toxicity. AID 504582. actives 0.68% (n = 340,000). S. cerevisiae expressing PfHsp40, growth rescue, ATP luminescence. growth rescue, % at 12.5 µM; in the data active = growth rescue above about 28%, passing the limit was not always enough;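 also: yeast W303a lacking pdr1 and pdr3 grown in galactose medium; growth measured after three days at 30 °C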
Sa ugtP lethal: growth inhibition of S. aureus ugtP deletion strain; growth inhibition, % (no concentration beside the values); actives 0.54% (n = 330,000); AID 1259309; S. aureus RN4220 ugtP deletion, OD600 growth, 16 h; in the data active = growth inhibition above about 68%;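 also: plate controls were untreated wells for no effect and antibiotic for full effect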
Sa RN4220 lethal: S. aureus RN4220 growth inhibition. OD600, 16 h. inhibition, % (concentration not given with the values). actives 0.33% (n = 330,000); in the data active = inhibition above about 85%;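 also: plate controls were untreated cells for no effect and reference antibiotic for full effect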
Mtb hypoxia rep: reduces hypoxia-regulated biosensor signal in M. tuberculosis. actives 0.1% (n = 300,000). fluorescence inhibition, % (no concentration beside the values). M. tuberculosis hypoxia-regulated fluorescent reporter, fluorescence; in the data active = fluorescence inhibition mostly above about 23%, no sharp cut-off; inactive = mostly below about 17%
Active calls of the source: *; nt = no result given.

SMILES	PriA SSB inh	VHR inh abs	PfHsp40 rescue	Sa ugtP lethal	Sa RN4220 lethal	Mtb hypoxia rep
c1ccc(C2Nc3ccccc3-c3nc4ccccc4n32)nc1 (configuration not stated)	61*	16	-1	1	0	nt
CCCCCCc1nnc(NC(=O)OCC)s1	-7	8	0	2	3	45*
O=C(Nc1nc(-c2ccccn2)cs1)c1cc(Cl)ccn1	99*	nt	nt	nt	nt	nt
CCC(C(=O)NCCCN1CC(C)CC(C)C1)n1ncn2c(cc3occc32)c1=O (configuration not stated)	-13	58*	-1	3	0	0
CC(C)C(CN1CCCC1CN1C(N)=NCC1Cc1ccccc1)N1CC(Cc2ccccc2)N(CCc2ccc(Cl)c(Cl)c2)C1=N (configuration not stated)	nt	nt	nt	100*	101*	nt
COc1ccccc1OCC(=O)Nc1cc(C)nn1-c1nc2c(cnn2-c2ccc(F)cc2)c(=O)[nH]1	-8	nt	nt	nt	nt	nt
Cc1cccc(-n2nnc(C(=O)NC3CCCc4ccccc43)c2N)c1 (configuration not stated)	2	52*	20	-1	4	13
CC(C)COC(=O)n1ccc(C(=O)N2CCCCC2)n1	1	51*	-1	7	10	10
CC(=NNC(=O)c1ccc(F)cc1)c1cccc(NC(=O)c2cccc(F)c2)c1	-10	nt	nt	1	2	1
COc1ccccc1NC(=O)NCCn1ccnc1-c1ncccn1	39*	nt	nt	nt	nt	nt
COc1ccc(NN=C(C(N)=O)C2=NC(C)(C)Cc3ccccc32)cc1	78*	nt	nt	2	-1	9
O=C(CSc1nnc(Cc2nnc(SCC(=O)c3ccc(F)cc3)n2-c2ccccc2)n1-c1ccccc1)c1ccc(F)cc1	0	nt	nt	nt	nt	nt
CS(=O)(=O)N1CCC(C(=O)NCCc2nc3c(c(C(F)(F)F)n2)CCCC3)CC1	-5	nt	nt	nt	nt	nt
O=C(Nc1nnc(-c2ccc(Cl)cc2)o1)c1nc2ccccc2s1	-9	-6	-2	99*	100*	6
CCCCCCn1c2c(c(=N)c3c1CCC3)CCC2	-6	-17	0	2	3	13
CC(C)(C)C1CCc2c(sc(NC(=O)CSc3ncn[nH]3)c2C#N)C1 (configuration not stated)	-4	4	1	88*	-13	-9
O=C(CN1C(=O)NC2(CCCCCC2)C1=O)Nc1ccc(Cl)cc1Cl	-6	nt	0	-1	1	3
Cc1nn(S(=O)(=O)c2ccccc2[N+](=O)[O-])c(C)c1Sc1ccccc1	37*	nt	nt	nt	nt	nt
Cc1nc(-c2cccs2)sc1CNC(=O)NCCOc1ccccc1	0	nt	nt	nt	nt	nt
O=C(Nc1ccc2nc(-c3ccco3)c(-c3ccco3)nc2c1)N1CCCCCC1	3	17	nt	-26	12	7
CC(C)(C)c1cc(CCC(=O)NNC(=S)NC(=O)c2ccccc2)cc(C(C)(C)C)c1O	17	-10	508*	89*	64	-24
CCCn1c(=NC(=O)c2cccs2)sc2cc(S(C)(=O)=O)ccc21	-5	nt	nt	nt	nt	nt
CCOc1ccccc1N(C)S(=O)(=O)c1ccc2c(c1)CC(C)N2C(=O)C1CC1 (configuration not stated)	-11	50*	-2	-8	1	-4
COc1ccc(C(=O)NCCc2ccc3c(c2)CCCN3C)c(OC)c1	62*	nt	nt	nt	nt	nt
CC(C)(C)c1ccc(-c2c(C(=O)O)c(C(=O)O)c3n2CSC3)cc1	4	nt	1	12	-2	-4
SMILES	PriA SSB inh	VHR inh abs	PfHsp40 rescue	Sa ugtP lethal	Sa RN4220 lethal	Mtb hypoxia rep
C=C1c2c(Cl)ccc(O)c2C(O)=C2C(=O)[C@]3(O)C(O)=C(C(N)=O)C(=O)C(N(C)C)C3C(O)C12 (some centres not stated)	nt	nt	nt	100*	100*	nt
O=C(NN=Cc1cc([N+](=O)[O-])ccc1O)Nc1ccccc1	-13	nt	nt	71	91*	7
CCS(=O)(=O)c1ccccc1C(=O)N1CCN(c2nc3cc(C)cc(C)c3s2)CC1	-7	nt	nt	nt	nt	nt
C=CCn1c(O)c(C2=c3ccccc3=NC2=O)c2ccccc21	-18	60*	-1	98*	97*	17
COc1ccc(Cl)cc1NC(=O)CN(C)CC(=O)Nc1ccc(Br)cc1	-7	21	8	-8	-19	3
COc1cnc(-c2ccccn2)nc1Sc1cccc(Cl)c1	-6	29	3	5	5	11
CN(C)c1ccc(C(=O)Nc2nnc(-c3cccc(S(C)(=O)=O)c3)o2)cc1	-7	nt	nt	nt	nt	nt
